Screens deposited in PubChem BioAssay by several laboratories.
aSyn UTR inh: MLPCN primary screen, SNCA 5' untranslated region. alpha-synuclein 5'UTR reporter, inhibitor activity. inhibition, % (tested at 7.5 µM). 300,000 compounds, 0.82% hits; in the data active = inhibition above about 60%; inconclusive = no clear call, values can overlap the other calls;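 also: H4 neuroglioblastoma cells stably carrying SNCA 5'UTR luciferase fusion; 0% = DMSO wells and 100% = positive control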
IEC-6 cytotox: counter-screen for KLF5 inhibitors: cytotoxicity in IEC-6 cells | AID 1825 | inhibition, % at 5 µM | IEC-6 cytotoxicity, luminescence viability | 290,000 compounds, 0.78% hits; in the data active = inhibition above about 22%;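 also: 0% = plate median of test compound wells and 100% = cytotoxic reference compound wells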
SKKanGAS inh: blocks kanamycin growth of S. pyogenes SKKanGAS strain; BacTiter-Glo, 6 h; AID 1662; inhibition, % at 7.5 µM; 300,000 compounds, 1.3% hits;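 active = mean replicate score, as percent of positive control median, at least 50; inconclusive = mean below 50 but one replicate at or above 50; inactive = mean and every replicate below 50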;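 also: strain carries kanamycin resistance gene driven by streptokinase promoter and grows in 40 µg/ml kanamycin; loss of luminescence reflects streptokinase promoter inhibition or plain growth inhibition; 0% = median of DMSO wells and 100% = positive control at its reference dose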
KLF5 inhibitor: suppresses KLF5 promoter-driven expression. inhibition, % at 5 µM. DLD-1 KLF5 promoter-luciferase reporter, luminescence. AID 1700. 290,000 compounds, 0.23% hits;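 active = inhibition above a per-plate limit of that plate's mean compound inhibition plus 3 SD, cut at about 60% in these data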;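 also: 0% = DMSO wells and 100% = LY294002 at 200 µM; higher means less KLF5 promoter-driven luciferase light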
CSC inhib: cancer stem cell inhibition; cancer stem cell-like cells viability, luminescence; inhibition, % at 7.5 µM; 300,000 compounds, 1.1% hits; in the data active = inhibition above about 75%; inconclusive = no clear call, values can overlap the other calls; tested in HMLE shEcad cells
* marks the source's active call; other numbers are inactive results; ? = inconclusive; / = no result shown. A selection: hits, their analogues and other compounds. The true share with any hit is near 3%.

SMILES	aSyn UTR inh	IEC-6 cytotox	SKKanGAS inh	KLF5 inhibitor	CSC inhib
Cc1ccc(Cl)cc1N1CCN(C(=O)c2cn(C)c(=O)c3c2c2ccccc2n3C)CC1	45	3	82*	6	88*
COC(=O)c1ccc(/C=C/c2c(-c3ccsc3)sc3ccccc23)cc1	13	0	11	-20	94*
CCCSc1cc(NCCOC(=O)CCC)c([N+](=O)[O-])c2nonc12	27	-1	13	0	-6
CN(C)/C=C1\SC(=S)N(c2ccc(Br)cc2)C1=O	-100	6	54*	-66	4
Cc1cccc(C)c1NC(=S)Nc1ccc(Cl)c(Cl)c1	-40	0	20	-5	5
O=C(Nc1ccc(OC(F)F)cc1)Nc1cccc(C(F)(F)F)c1	-51	3	59*	-20	71
Cc1cc2c(=O)n(Cc3ccco3)c(SCC(=O)N3CCCc4ccccc43)nc2s1	30	-2	58*	0	17
CCOC(=O)/C=C(\C)Sc1cc(O)c2ccccc2c1O	/	34*	/	-11	/
COc1ccccc1C(NC(C)=O)c1c(O)ccc2ccc(O)cc12 (centres undefined)	13	/	13	/	-2
CC(=O)N1CCC(C(=O)OCc2ccccc2F)(c2ccccc2)CC1	-1	4	1	-6	-1
COc1cc(OC)cc(C(=O)NNC(=O)CN2C(=O)NC(C)(c3ccc(C)cc3)C2=O)c1 (centres undefined)	19	/	-7	/	-5
COc1ccc(O)c(C(=O)CC(=O)c2ccccc2C)c1	-100	2	60*	-167	32
COc1ccc(S(=O)(=O)N[C@@H](C)C(=O)OCC(=O)Nc2cc3oc4ccccc4c3cc2OC)cc1	-129	6	80*	-35	8
Cc1nn(-c2ccccc2)c(C)c1/C=N\NS(=O)(=O)c1ccc(Cl)cc1	7	3	11	-15	-5
CC(=O)Nc1cc(NC(C)=O)ncn1	5	0	-2	-20	-4
C[C@@H](CSc1ccc(Br)cc1)CN1CC[C@H](C(C)(C)C)CCC1=O	/	/	/	/	123*
O=C(Cc1ccccc1)Nc1cccc(C(=O)O)c1O	12	-1	-11	-13	-9
Cc1ccc2cc(CN(c3ccccc3)S(=O)(=O)c3ccccc3)c(=O)[nH]c2c1	-22	7	-8	-21	-6
CCC1Oc2ccc(C)cc2N(CC(=O)NCC2CCCO2)C1=O (centres undefined)	10	5	-1	2	4
O=C1CCNCCN1[C@H](CO)c1ccccc1	20	-5	-1	5	-1
COc1ccc(C(=O)N/N=C/C2CC=CCC2)cc1OC (centres undefined)	5	0	2	-15	-10
Cc1nn2c(=O)cc(CSCC(=O)Nc3ccccc3Cl)nc2s1	-20	-7	-8	-30	/
C/C(=N\NC(=O)c1ccc(-c2ccccc2)cc1)C1C(=O)c2ccccc2C1=O	-22	2	130*	0	67
CNC[C@H](Cc1cccc2ccccc12)NC[C@H](CCSC)NCC1CCC(C(C)(C)C)CC1 (some centres undefined)	/	/	/	/	90*
COc1ccc2sc(N(CCCN(C)C)C(=O)c3ccc(S(=O)(=O)N4CCc5ccccc5C4)cc3)nc2c1	3	/	20	/	91*
SMILES	aSyn UTR inh	IEC-6 cytotox	SKKanGAS inh	KLF5 inhibitor	CSC inhib
O=C(NC1CCS(=O)(=O)C1)c1cccc(Cl)c1 (centres undefined)	-3	/	-1	/	10
COc1ccc(C(=O)NC(=S)NNC(=O)c2ccco2)cc1	8	12	53*	-19	21
COC(=O)Nc1nc2ccc(-c3n[nH]c(=O)c4ccccc34)cc2[nH]1	-9	-4	2	-25	104*
CC(C)(C)C(=O)N1CCc2cc(-c3csc(N)n3)ccc21	66*	-2	2	-12	7
O=c1[nH]c2ccc(Cl)cc2c(-c2ccccc2)c1N1CCN(c2ccccn2)CC1	-22	1	84*	-36	40
CCCCCCCCCc1nc2sc3c(c2c(=O)n1NC(=O)c1ccc([N+](=O)[O-])cc1)CC(C)(C)OC3	18	-6	64*	-25	-21
c1ccc2c(Nc3nc4c(s3)CCCC4)cccc2c1	-157	6	57*	-1	3
CCOC(=O)c1ccc(NC(=O)c2ccc[n+]([O-])c2)cc1	-18	-3	3	-54	3
CCCNC(=O)c1ccc2c(=O)c(O)c(-c3ccc(C)cc3)[nH]c2c1	69*	/	4	/	39
O=C(Nc1scc(-c2ccccc2)c1C(=O)O)c1ccccc1F	-28	1	13	-44	7
N#Cc1nc(-c2ccc(Cl)cc2)oc1NCC1CCCO1 (centres undefined)	-58	8	-6	-57	7
CCCc1nc2sc3c(c2c(=O)n1NC(=O)c1ccco1)CC(C)(C)OC3	4	2	3	1	-16
Cc1ccc(C)c(C(=O)COC(=O)Cn2c(C)csc2=O)c1	8	-2	-3	-3	/
Cc1cc(C)c2c(c1)NC(c1cc3c(cc1Br)OCO3)C1CC=CC21 (centres undefined)	35	1	51*	17	40
O=C(NCc1cccnc1)/C(=C/c1ccc(-c2ccc(Cl)cc2)o1)S(=O)(=O)c1ccccc1	-79	6	-2	17	110*
COc1ccc(-c2csc(NC(=O)c3ccc(C(C)(C)C)cc3)c2C(=O)O)cc1	?	/	82*	/	37
O=C(NNC1=Nc2ccccc2SC1)c1ccc(Cl)cc1	96*	12	90*	-42	45
C=CCNC1=C(Cl)C(=O)c2ccccc2C1=O	2	27*	8	-26	43
Oc1c(CN2CCCCC2)cc(COCc2ccccc2)c2cccnc12	92*	2	-2	48	0
COc1cccc(CN2CC(C(=O)NCCc3ccc(C)s3)CCC2=O)c1 (centres undefined)	-1	0	-9	-31	-20
Cn1c(O)c(/C=N/Nc2ccccc2)c(=O)n(C)c1=O	7	0	-9	15	89*
Nc1ncc(Br)cc1S(=O)(=O)Nc1cc(C(F)(F)F)cc(C(F)(F)F)c1	-27	8	64*	-16	-6
CN1CCN(c2ccc(-c3cccc(NC(=O)COc4ccc(Cl)cc4Cl)c3)nn2)CC1	-19	/	10	/	16
Cc1ccc(C2(c3ccc(C)cc3)CC2C(=O)Nc2ccc([N+](=O)[O-])cc2O)cc1 (centres undefined)	67*	-4	105*	3	174*
COc1ccc(F)c(CN2CCC(n3nccc3NC(=O)C3CCOC3)CC2)c1 (centres undefined)	-14	2	-6	-17	-8
O=C(c1ccc(N2CCN(C(=O)c3cccc(F)c3)CC2)cc1)c1cccc(F)c1	20	8	-1	0	8
